PubChem BioAssay

Experiment: fission yeast growth modulation, primary screen, strain 972, OD600, 24 h, no modulator (AID 1090);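 further: basal condition with compound alone and no growth modifier present; test concentration not given here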
Details: S. pombe 972 growth, higher = more signal, called active from +8 up or from −8 down

z-score, inactive:
C=CCC(OC(C)=O)[C@@H]1[C@@H](N(Cc2ccc(-c3ccccc3)cc2)C(=O)c2cccc3ccccc23)c2cc(OCCCO)ccc2N1C(=O)c1ccc2ccccc2n1 (stereo not given in full) -0.283
C=CCC(OC(C)=O)[C@@H]1[C@@H](N(Cc2cccc3ccccc23)C(=O)Cc2ccc(F)cc2)c2cc(OCCCO)ccc2N1C(=O)Cc1ccc(OC)cc1 (stereo not given in full) 0.246
O=C1O[C@H](c2ccccc2)[C@H](c2ccccc2)N2[C@H]1[C@@H](C(=O)N1CCN(c3ncccn3)CC1)[C@]1(C(=O)Nc3ccc(C#CCCO)cc31)[C@H]2c1ccccc1OCCO -1.62
COC(=O)[C@@]1(Cc2ccccc2)[C@H]2c3cc(C(=O)N4CCCC4)n(CCO)c3C[C@H]2CN1C(=O)c1ccccc1 1.45
COCCCNC(=O)[C@@]1(Cc2ccccc2I)c2ccccc2C(=O)N(Cc2ccccc2Cl)[C@H]1c1ccc(CO)cc1 -0.477
